Results reported in PubChem BioAssay (NCI).
This is part of a sample that, as a whole, favours compounds with a hit. Of some 79,000 tested, about 15% had one in any assay. A number with no mark means an inactive call. Activity calls are given as the source filed them. No stated cut-off is given here; in the data, active means growth inhibition above about 70%; inactive means the rest.

How the values were obtained:
[1] = NCI Yeast Anticancer Drug Screen. Data for the rad50 strain (AID 155);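 further: 0% = growth of vehicle-only cultures of the same strain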; conditions: S. cerevisiae rad50 strain growth inhibition; at 50.0 µM; active compounds read high
Method in brief: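 Genetically altered yeast (DNA repair pathway); compound treatment; growth inhibition vs vehicle ctrl.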

[2] = NCI Yeast Anticancer Drug Screen. Data for the mec2-1 strain (AID 157); conditions: S. cerevisiae mec2-1 strain, at 50.0 µM, active compounds read high
Method in brief: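 Mutant yeast (mec2-1) grown with compound; growth inhibition relative to vehicle control reported.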

[3] = NCI Yeast Anticancer Drug Screen. Data for the sgs1 mgt1 strain (AID 161);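 further: 0% = growth of cultures given vehicle only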; conditions: S. cerevisiae sgs1 mgt1 strain, at 50.0 µM, active compounds read high
Method in brief: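 Percent growth inhibition was derived by comparing compound-exposed mutant yeast with vehicle-exposed cultures. The strain carries alterations in DNA damage repair.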

[4] = NCI Yeast Anticancer Drug Screen. Data for the cln2 rad14 strain (AID 165);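 further: 0% = growth equal to vehicle treated cultures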; conditions: S. cerevisiae cln2 rad14 strain, at 50.0 µM, active compounds read high
Method in brief: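 Readout is yeast growth inhibition versus vehicle-treated controls, using a strain with cln2 and rad14 alterations exposed to compound.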

[5] = NCI Yeast Anticancer Drug Screen. Data for the bub3 strain (AID 167); conditions: S. cerevisiae bub3 mutant strain, at 50.0 µM, active compounds read high
Method in brief: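 Yeast carrying a defined mutation is treated with each compound, and growth is compared with that of vehicle-exposed cells to give inhibition.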

[6] = NCI Yeast Anticancer Drug Screen. Data for the mlh1 rad18 strain (AID 175); conditions: S. cerevisiae mlh1 rad18 strain growth inhibition; at 50.0 µM; active compounds read high
Method in brief: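 Genetically defined yeast (DNA repair-deficient) exposed to compounds; growth inhibition determined relative to vehicle.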

Row | Compound | growth inhibition [1] | growth inhibition [2] | growth inhibition [3] | growth inhibition [4] | growth inhibition [5] | growth inhibition [6]
1 | Cc1ccc(O)c(Cc2cc(C)cc(Cc3cc(C)ccc3O)c2O)c1 | 30.2% | -7.85% | 15.2% | 36.9% | -2.85% | 42.4%
2 | CCN1CCCC(C#N)(c2ccccc2)CC1 (stereo not drawn) | 14.1% | 7.45% | 14.5% | 8.9% | 3.2% | -4.1%
3 | COc1ccc(/C=C/C(=O)c2sc(NC(=S)NC(=O)c3ccc(Cl)cc3)nc2C)cc1OC | 16.2% | 13.2% | 28.6% | 9.8% | -1.6% | 7.2%
4 | CCC1(C)C(=O)SC(=S)N1C (stereo not drawn) | 4.4% | -0.2% | -4.9% | -8.4% | -0.7% | 5.6%
5 | OCN(CO)c1ccc2c(c1)Cc1cc(Cl)ccc1-2 | 0.35% | -24.1% | -2.2% | 22.4% | 13.1% | 12.7%
6 | CCCOc1cc2c(cc1C(C)(C)c1ccccc1)OCO2 | -16.9% | -18.6% | -12.7% | -27.9% | -3.5% | -15.4%
7 | CC(N=Nc1ccccc1)/N=N/c1nn[nH]n1 (stereo not drawn) | 23.8% | -12.2% | -11.6% | -84% | -22% | -3.25%
8 | CCC(=O)Nc1nn[nH]n1 | -11.5% | -1.5% | -3.75% | 4.75% | 7.9% | -2.15%
9 | COC(=O)CCC(=O)Nc1cc(Cl)ccc1Cl | -2.35% | -16.1% | -0.35% | 6.45% | -4.15% | 6.3%
10 | CC(O)c1cccc(C(C)(C)O)c1Sc1c(C(C)(C)O)cccc1C(C)(C)O (stereo not drawn) | 13% | 7.8% | 10.1% | -0.75% | 6.25% | -14.6%
11 | CCC1(CC)COC2(CCC(C)CC2)OC1 | -6.4% | -2.95% | -5.05% | -16.1% | -14.7% | 7.5%
12 | CCCCCC1CCC(OC(=O)NC)CC1 (stereo not drawn) | 2% | 9.85% | -0.6% | -19.9% | 25.4% | -6.95%
13 | CC(=O)n1c(N)nc2ccccc21 | 21.3% | -2.85% | 6.95% | 3.4% | 1.45% | 28.8%
14 | Cc1nn(CCO)c2nc(N)nc(N)c12 | 2.05% | 3.35% | -0.4% | -1.45% | -6.35% | -3.2%
15 | Cc1ccc(NC2=N/C(=C/c3ccco3)C(Cl)=N2)cc1 | -21.5% | -22.1% | 14.5% | -1.8% | 3.8% | -31.9%
16 | COc1ccc(/C=C/c2ccc3ccccc3[n+]2C)cc1OC | 32% | 4.55% | 32.6% | 21.3% | 0.7% | 15.9%
17 | O=C(Sc1ccccc1)C1OC1c1ccccc1 (stereo not drawn) | 70.2% (active) | 28.6% | 22.6% | 60.8% | 63.1% | 80.5% (active)
18 | CCSc1n[nH]c(=S)c2nc[nH]c12 | 12.7% | 2.6% | 3.7% | 6.3% | 8.55% | -6.25%
19 | O=C1Nc2ccccc2C1=O | -0.85% | 11.4% | -31.8% | -22.5% | -12.3% | -50%

Row | Compound | growth inhibition [1] | growth inhibition [2] | growth inhibition [3] | growth inhibition [4] | growth inhibition [5] | growth inhibition [6]
20 | CC1(C)CNC(C)(C)CN1 | -4.45% | -11.8% | 4.35% | 1.1% | 17.5% | -18%
21 | Cc1cc(Cl)c(Cl)cc1NC(=O)c1ccccc1Cl | 1.55% | -11.3% | 4% | -9.25% | 8.9% | -5.25%
22 | CCSC(C(O)C(O)C(O)C(O)CO)n1cc(C)c(=O)[nH]c1=O (stereo not drawn) | 3% | 5.45% | -2.85% | -3.7% | 4.2% | -0.25%
23 | C=C1C(C)C2C(Cc3ccccc3)NC(=O)C23OC(=O)/C=C\CC(=O)CCC(C)C/C=C/C3C1O (stereo not drawn) | 91.4% (active) | 93.2% (active) | 93% (active) | 90.8% (active) | 90.8% (active) | 91.2% (active)
24 | Cc1c(C(=O)O)[nH]c(=O)[nH]c1=O | 9.1% | -20.4% | 2.2% | 11.5% | -0.35% | -12.1%
25 | CCCC[n+]1cc(C(N)=O)cc2ccccc21 | -3.9% | 7.3% | 3.25% | -44.5% | 5.7% | 9.45%
26 | Cc1cc(C)cc(NC(=O)CCC(=O)C2CCC/C2=N\NC(=O)C(=O)NN)c1 (stereo not drawn) | 3.95% | -2.7% | -20.6% | 2.1% | 5.2% | -6.8%
27 | Cc1ccc(N=Nc2ccc(C)cc2NC(=O)Nc2cc([N+](=O)[O-])ccc2F)cc1 | 13.4% | -16.1% | -4.6% | -5.9% | -4.3% | -5.4%
28 | COc1ccc(C[C@H](N)C(=O)NC2C(CO)OC(n3cnc4c(N(C)C)ncnc43)C2O)cc1 (stereo partly drawn) | -1.7% | -35.1% | -18.4% | -0.8% | -26.9% | -17.3%
29 | CNC(=O)C1NCCc2cc(OC)c(OC)cc21 (stereo not drawn) | 21.9% | -22% | 20.7% | 13.2% | 10.4% | 20.6%
30 | C=C(C)C(O)CC (stereo not drawn) | 24.6% | -30.7% | 15.3% | 4.3% | 10.9% | 20.4%
31 | C=CCOC(=O)NC(CCC(=O)OC)C(=O)O (stereo not drawn) | -0.5% | -2.1% | -6.25% | -9.3% | -2.45% | -0.2%
32 | Cc1ccc(S(=O)(=O)Oc2ccccc2OS(=O)(=O)c2ccc(C)cc2)cc1 | 3.4% | 2.35% | -13.9% | -4.1% | -5% | 0.75%
33 | O=S(=O)(O)c1ccc(-c2nc3ccccc3[nH]2)cc1 | 1.6% | 8.5% | 4.65% | 6% | 28.2% | -18.9%
34 | O=[N+]([O-])c1cccc(/C=[N+](\[O-])c2ccccc2)c1 | -3.45% | 8.2% | 13% | -38.6% | -16.9% | 0.6%
35 | Cc1ccc(-n2cc(-c3ccc(Cl)cc3)c3c(NNC(=S)NCc4ccccc4)ncnc32)cc1 | 30.9% | 35% | 52.5% | 32.4% | 40.7% | 11.1%
36 | CN(N=Nc1ccc(C#N)cc1)C(C)(C)C | 3.3% | -5.3% | 6.5% | -5.85% | -2.35% | 5.55%
37 | CC(=O)Nc1ccc(/C=N/NC(=O)/C=C/c2ccccc2)cc1 | -7.15% | 3.25% | 6.25% | -5% | -1% | 2.15%
38 | NC(N)=NS(=O)(=O)c1ccc(N2C(=O)CC3(CCCC3)C2=O)cc1 | 10.8% | -2.25% | -16.8% | 17.6% | 13.4% | 6.75%
